# Data published in PubChem BioAssay (NCATS).
# Records with an inconclusive call do not appear. The source made the active and inactive calls. Unless noted, calls follow the shape of the dose curve; as a rule, active = well fitted curve in the direction sought with a large enough effect; inconclusive = small, poorly fitted or top-dose-only effect, or another doubt; inactive = no such curve, though single readings can be large; an effect the other way counts as inactive or inconclusive. Where a SMILES comes first, the peptide text is derived from it.
# Tested on: not listed separately
# Experiment: NS1 protein of Zika virus - qHTS assay to identify small molecule inhibitors in human HEK 293 cells (AID 1347053);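 also: plate controls were infected untreated cells for no effect and uninfected cells for full effect; nearly all actives have a fitted effect of over 55% in size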
# Conditions: HEK293 ZIKV MR766 infection, NS1 TR-FRET, 24 h; series mostly up to 46.1 µM; activity change, negative = inhibition: at the top concentration
# Outline: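 Inhibition of NS1 expression was scored in HEK 293 cells given compound 1 h ahead of MR766 virus (MOI = 0.5). Following 24 h at 37 C, two anti-NS1 antibodies generated a TR-FRET signal, scaled between uninfected and infected controls.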
row,Compound,"activity change, negative = inhibition"
1,Nc1cc(C(F)(F)F)ccc1S,49.4% (inactive)
2,CC(=O)Nc1c(I)c(NC(C)=O)c(I)c(C(=O)O)c1I,-16.8% (inactive)
3,C[N+](C)(C)CCO,-13.3% (inactive)
4,CCCC(=O)c1cc(O)c(O)cc1O,12.7% [at 92.8 µM] (inactive)
5,O=C(c1cc(O)c(O)c(O)c1)c1ccc(O)c(O)c1O,0.657% (inactive)
6,Cn1cc(S(C)=O)c(=O)c2ccc(F)cc21 (stereo not drawn),3.78% (inactive)
7,O=C(Oc1ccccc1)c1cccc(C(=O)Oc2ccccc2)c1,5.42% [at 92.8 µM] (inactive)
8,CC(=O)O[C@@H]1CC2C3CCc4cc(OC(=O)c5ccccc5)ccc4C3CCC2(C)[C@H]1OC(C)=O (stereo partly drawn),5.18% (inactive)
9,N#CSCC(=O)O,3.56% (inactive)
10,Cc1ccccc1N1CCN(CCc2nnc3n2CCCC3)CC1,-3.78% (inactive)
11,CCCc1ccc(OCC(=O)N2CCN(C(=O)COc3ccc(CCC)cc3OC)CC2)c(OC)c1,-4.42% (inactive)
12,CCNC(=O)NCCCOc1cccc(CN2CCCCC2)c1,4.5% (inactive)
13,Cc1ccccc1C(=O)N1CC/C(=N\OS(=O)(=O)O)c2ccc(Cl)cc21,-0.673% (inactive)
14,CC(=O)OCC[N+](C)(C)C,3.75% (inactive)
15,CC(=O)Nc1ccn(C2COC(COC(=O)c3ccccc3)O2)c(=O)n1 (stereo not drawn),-0.505% (inactive)
16,Cc1onc(-c2ccccc2)c1C(=O)Cl,-4.25% (inactive)

row,Compound,"activity change, negative = inhibition"
1,CCCC(=O)OCOC(=O)C1=C(C)NC(C)=C(C(=O)OC)C1c1cccc(Cl)c1Cl (stereo not drawn),-10.7% (inactive)
2,CC(C)C(=O)Nc1cccc(C2CN3CCSC3=N2)c1 (stereo not drawn),-1.57% (inactive)
3,O=C1NC(=O)/C(=C/c2ccc3c(c2)OC(F)(F)O3)S1,0.87% (inactive)
4,CC(C)C[C@H](NC(=O)CNC(=O)[C@H](Cc1ccc(O)cc1)NC(=O)[C@H](CO)NC(=O)[C@H](Cc1c[nH]c2ccccc12)NC(=O)[C@H](Cc1cnc[nH]1)NC(=O)[C@@H]1CCC(=O)N1)C(=O)N[C@@H](CCCN=C(N)N)C(=O)N1CCC[C@H]1C(=O)NCC(N)=O (stereo in doubt),1.18% (inactive)
5,COc1cc2c(cc1OC)C(=O)CC2,-5.23% (inactive)
6,Clc1ccc2c(c1)Nc1ccccc1S2,4.63% (inactive)
7,Cc1ccc(/C=N/n2c(-c3ccccc3)csc2=S)cc1,-1.02% (inactive)
8,Nc1nnnn1-c1ccccc1,-0.431% (inactive)
9,CC(=O)N[C@@H](CO)C(=O)N[C@@H](CC(=O)O)C(=O)N[C@@H](CCCCN)C(=O)N1CCC[C@H]1C(=O)O (Ac-SDKP-OH),4.41% (inactive)
10,CC(C(=O)O)c1ccc(/C=C2\CCCCC2=O)cc1 (stereo not drawn),2.89% (inactive)
11,NC(=O)NC1N=C([O][Al])NC1=O (stereo not drawn),4.23% (inactive)
12,CC(=O)c1cc2ccccc2s1,1.7% (inactive)
13,Cc1ccc(-c2ccccc2C#N)cc1,-1.39% (inactive)
14,CC(=O)OCC(=O)Nc1cc(C#N)cc(NC(=O)COC(C)=O)c1Cl,-0.393% (inactive)
15,COc1ccc(/C(C)=C/C(=O)O)c(OC)c1,-8.08% (inactive)
16,CC(=O)Oc1ccc(C2(c3ccc(OC(C)=O)cc3)Oc3ccccc3NC2=O)cc1,13.9% (inactive)

# Molecular target: T1, Tyrosine-protein phosphatase non-receptor type substrate 1 (Homo sapiens) + Leukocyte surface antigen CD47 (Homo sapiens) (UniProt P78324+Q08722)
# T1 sequence (P78324 whole entry, looked up): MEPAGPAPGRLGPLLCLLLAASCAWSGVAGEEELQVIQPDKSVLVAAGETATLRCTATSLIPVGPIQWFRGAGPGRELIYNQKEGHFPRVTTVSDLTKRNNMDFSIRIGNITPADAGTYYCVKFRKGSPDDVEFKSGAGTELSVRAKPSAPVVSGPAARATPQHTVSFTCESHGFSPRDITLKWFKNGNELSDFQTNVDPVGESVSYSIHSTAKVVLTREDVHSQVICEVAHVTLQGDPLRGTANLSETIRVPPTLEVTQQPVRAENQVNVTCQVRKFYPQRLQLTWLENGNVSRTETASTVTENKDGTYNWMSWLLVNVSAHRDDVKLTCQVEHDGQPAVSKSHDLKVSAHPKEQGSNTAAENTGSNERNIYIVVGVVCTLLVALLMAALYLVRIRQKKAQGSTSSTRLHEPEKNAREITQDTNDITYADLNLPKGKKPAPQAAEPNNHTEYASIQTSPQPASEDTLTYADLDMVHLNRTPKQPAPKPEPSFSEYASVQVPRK
# T1 sequence (Q08722 whole entry, looked up): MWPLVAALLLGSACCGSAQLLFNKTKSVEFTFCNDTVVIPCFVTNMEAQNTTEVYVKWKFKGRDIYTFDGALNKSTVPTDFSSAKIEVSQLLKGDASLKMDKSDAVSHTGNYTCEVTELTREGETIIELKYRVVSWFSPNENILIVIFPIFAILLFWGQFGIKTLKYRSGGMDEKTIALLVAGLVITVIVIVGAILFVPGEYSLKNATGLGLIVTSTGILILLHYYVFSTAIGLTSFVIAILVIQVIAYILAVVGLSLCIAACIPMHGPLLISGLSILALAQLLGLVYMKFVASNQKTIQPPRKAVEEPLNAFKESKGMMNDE
# Experiment: CD47-SIRPalpha protein protein interaction - LANCE assay qHTS validation (AID 1347057; active = well fitted curve in the direction sought with a large enough effect in the signal ratio, with a control signal flat, not every such curve was filed as active; the % refers to the signal ratio; also: 0% is about no effect)
# Conditions: Recombinant CD47-His / biotin-SIRPalpha, TR-FRET ratio; series mostly up to 38.3 µM; activity change, negative = inhibition: at the top concentration
# Outline: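 First, His-tagged CD47 and Eu-labelled anti-His antibody met the compound for 30 min; next, site-specifically biotinylated SIRPalpha was added for 30 min; finally streptavidin-APC was added before reading the TR-FRET ratio.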
row,Compound,"activity change, negative = inhibition"
1,C[N+](C)(C)CCO,0.717% (inactive)
2,CC(C)N(CCC(=O)c1ccc2ccccc2c1)Cc1ccccc1,0.633% (inactive)
3,O=C1NC(=O)/C(=C/c2ccc3c(c2)OC(F)(F)O3)S1,0.304% (inactive)

# Molecular target: T1, Tyrosine-protein phosphatase non-receptor type substrate 1 (Homo sapiens) + Leukocyte surface antigen CD47 (Homo sapiens)
# Experiment: CD47-SIRPalpha protein protein interaction - Alpha assay qHTS validation (AID 1347059);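 also: bead proximity luminescence from CD47 binding SIRPalpha after compound preincubation with SIRPalpha; % is scaled to controls: 0 for no effect and ±100 for the full control effect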
# Conditions: AlphaScreen CD47-His/biotin-SIRPalpha binding, LOPAC; series mostly up to 38.3 µM; activity change, negative = inhibition: at the top concentration
# Outline: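 Binding is measured by AlphaScreen proximity: Ni-NTA acceptor beads capture His-CD47, streptavidin donor beads capture biotin-SIRPalpha. Each of three additions (SIRPalpha with compound, CD47, beads) incubates 30 min at room temperature protected from light.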
row,Compound,"activity change, negative = inhibition"
1,C[N+](C)(C)CCO,-1.81% (inactive)
2,CC(C)N(CCC(=O)c1ccc2ccccc2c1)Cc1ccccc1,2.73% (inactive)
3,O=C1NC(=O)/C(=C/c2ccc3c(c2)OC(F)(F)O3)S1,-3.1% (inactive)

# Molecular target: Parathyroid hormone/parathyroid hormone-related peptide receptor (Homo sapiens) (UniProt Q03431)
# Sequence (Q03431 whole entry, looked up): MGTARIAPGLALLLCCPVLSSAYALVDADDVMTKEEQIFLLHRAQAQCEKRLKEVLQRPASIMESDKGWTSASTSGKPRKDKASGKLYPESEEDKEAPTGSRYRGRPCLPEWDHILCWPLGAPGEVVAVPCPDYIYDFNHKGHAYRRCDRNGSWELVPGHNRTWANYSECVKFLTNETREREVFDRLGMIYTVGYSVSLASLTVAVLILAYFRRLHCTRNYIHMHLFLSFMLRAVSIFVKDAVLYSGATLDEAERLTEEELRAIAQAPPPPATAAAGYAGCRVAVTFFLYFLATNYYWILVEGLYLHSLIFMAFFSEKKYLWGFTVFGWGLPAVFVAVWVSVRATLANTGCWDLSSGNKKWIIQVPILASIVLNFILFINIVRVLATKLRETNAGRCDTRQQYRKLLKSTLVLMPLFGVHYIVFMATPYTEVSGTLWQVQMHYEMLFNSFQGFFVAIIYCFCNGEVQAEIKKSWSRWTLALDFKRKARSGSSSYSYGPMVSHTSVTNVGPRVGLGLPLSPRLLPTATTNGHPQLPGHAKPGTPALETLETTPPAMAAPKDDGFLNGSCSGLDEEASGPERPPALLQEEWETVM
# Experiment: qHTS for PTHR1 Agonists: Optimization Screen against the NCGC LOPAC library (AID 1347079);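 also: GloSensor cAMP luminescence in HEK-293 GP2 cells expressing human PTHR1 with IBMX; 0% is about no effect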
# Conditions: HEK293 GP2 PTHR1 GloSensor cAMP luminescence, 1 h; series mostly up to 57.1 µM; activation: at the top concentration
# Outline: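 Agonist readout: GloSensor cAMP luminescence, read after 15 min at room temperature. HEK-293-derived GP2 line carries PTHR1; compounds tested as a titration for 1 hr at 37C in presence of IBMX. M-PTH (1-15) served as control.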
row,Compound,activation
1,C[N+](C)(C)CCO,7.07% (inactive)
2,CC(C)N(CCC(=O)c1ccc2ccccc2c1)Cc1ccccc1,-21.8% (inactive)
3,O=C1NC(=O)/C(=C/c2ccc3c(c2)OC(F)(F)O3)S1,-21.1% (inactive)

# Tested on: not listed separately
# Experiment: qHTS of pediatric cancer cell lines to identify multiple opportunities for drug repurposing: Primary screen for TC32 cells (AID 1347089); also: nearly all actives have a fitted effect of over 60% in size; also: potency is read from the fitted curve at half-maximal effect; as to activity change, negative = cytotoxic: % is scaled to controls: 0 for no effect and ±100 for the full control effect
# Conditions: TC32 Ewing sarcoma viability, CellTiter-Glo luminescence, 48 h; series mostly up to 45.8 µM; activity change, negative = cytotoxic: at the top concentration
# Outline: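 qHTS, TC32, 48 h drug treatment, CellTiter-Glo luminescence as a proxy for metabolically active cells; primary top concentration 46 µM (MIPE 11-pt, NPC 8-pt); confirmatory 11-pt.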
Compound,"activity change, negative = cytotoxic",Potency
CC(=O)Nc1c(I)c(NC(C)=O)c(I)c(C(=O)O)c1I,13.1% (inactive),–
CCCC(=O)c1cc(O)c(O)cc1O,-0.295% [at 92.2 µM] (inactive),–
O=C(c1cc(O)c(O)c(O)c1)c1ccc(O)c(O)c1O,-21.4% (inactive),–
Cn1cc(S(C)=O)c(=O)c2ccc(F)cc21 (stereo not drawn),10.8% (inactive),–
O=C(Oc1ccccc1)c1cccc(C(=O)Oc2ccccc2)c1,0% [at 92.2 µM] (inactive),–
CC(=O)O[C@@H]1CC2C3CCc4cc(OC(=O)c5ccccc5)ccc4C3CCC2(C)[C@H]1OC(C)=O (stereo partly drawn),5.69% (inactive),–
N#CSCC(=O)O,5.74% (inactive),–
Cc1ccccc1N1CCN(CCc2nnc3n2CCCC3)CC1,2.6% (inactive),–
CCCc1ccc(OCC(=O)N2CCN(C(=O)COc3ccc(CCC)cc3OC)CC2)c(OC)c1,8.79% (inactive),–
CCC(=O)O[C@]1(C(=O)COC)[C@@H](C)C[C@H]2[C@@H]3CCC4=CC(=O)C=C[C@]4(C)C3(F)[C@@H](O)C[C@@]21C (stereo partly drawn),13% (inactive),–
CCNC(=O)NCCCOc1cccc(CN2CCCCC2)c1,2.23% (inactive),–
Cc1ccccc1C(=O)N1CC/C(=N\OS(=O)(=O)O)c2ccc(Cl)cc21,14.7% (inactive),–
CC(=O)OCC[N+](C)(C)C,6.36% (inactive),–
CC(=O)Nc1ccn(C2COC(COC(=O)c3ccccc3)O2)c(=O)n1 (stereo not drawn),–,1.67 µM (active)
CCCCNc1ccc(C(=O)OCCN(CC)CC)cc1,7.04% (inactive),–
Cc1onc(-c2ccccc2)c1C(=O)Cl,13.8% (inactive),–

Compound,"activity change, negative = cytotoxic",Potency
CCCC(=O)OCOC(=O)C1=C(C)NC(C)=C(C(=O)OC)C1c1cccc(Cl)c1Cl (stereo not drawn),15.9% (inactive),–
CC(C)C(=O)Nc1cccc(C2CN3CCSC3=N2)c1 (stereo not drawn),-3.86% (inactive),–
CC(C)C[C@H](NC(=O)CNC(=O)[C@H](Cc1ccc(O)cc1)NC(=O)[C@H](CO)NC(=O)[C@H](Cc1c[nH]c2ccccc12)NC(=O)[C@H](Cc1cnc[nH]1)NC(=O)[C@@H]1CCC(=O)N1)C(=O)N[C@@H](CCCN=C(N)N)C(=O)N1CCC[C@H]1C(=O)NCC(N)=O (stereo in doubt),8.2% (inactive),–
COc1cc2c(cc1OC)C(=O)CC2,0.862% (inactive),–
Clc1ccc2c(c1)Nc1ccccc1S2,8.37% (inactive),–
Cc1ccc(/C=N/n2c(-c3ccccc3)csc2=S)cc1,10% (inactive),–
Nc1nnnn1-c1ccccc1,-8.37% (inactive),–
CC(=O)N[C@@H](CO)C(=O)N[C@@H](CC(=O)O)C(=O)N[C@@H](CCCCN)C(=O)N1CCC[C@H]1C(=O)O (Ac-SDKP-OH),7.62% (inactive),–
CC(C(=O)O)c1ccc(/C=C2\CCCCC2=O)cc1 (stereo not drawn),10% (inactive),–
Nc1ccc([N+](=O)[O-])c(C(F)(F)F)c1,10.8% (inactive),–
NC(=O)NC1N=C([O][Al])NC1=O (stereo not drawn),-3.85% (inactive),–
COCCc1ccccn1,1.25% (inactive),–
CC(=O)c1cc2ccccc2s1,2.18% (inactive),–
Cc1ccc(-c2ccccc2C#N)cc1,13.1% (inactive),–
CC(=O)OCC(=O)Nc1cc(C#N)cc(NC(=O)COC(C)=O)c1Cl,11% (inactive),–
COc1ccc(/C(C)=C/C(=O)O)c(OC)c1,13.6% (inactive),–
